# From PubChem BioAssay (NCATS)
# Calls of active or inactive are those of the source. The call rests on the fitted dose curve; in most records, active means well fitted curve in the direction sought with a large enough effect; inconclusive means small, poorly fitted or top-dose-only effect, or another doubt; inactive means no such curve, though single readings can be large or run the other way.
# Target: Alpha-galactosidase (Coffea arabica) (UniProt Q42656)
# Assay: Counterscreen for Glucocerebrosidase Inhibitors: qHTS Assay for Coffee Bean alpha-Galactosidase at pH 4.5 (AID 957); further: series mostly up to about 77 µM
# Summary of the method: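 AC50 values derive from Hill-equation modeling of concentration-response data, normalized to no-enzyme and full-activity controls. The pH 4.5 citrate assay used 2 nM coffee bean enzyme and 80 uM fluorogenic substrate for 20 min.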
# Chain of Alpha-galactosidase (Coffea arabica) (Q42656 whole entry, looked up): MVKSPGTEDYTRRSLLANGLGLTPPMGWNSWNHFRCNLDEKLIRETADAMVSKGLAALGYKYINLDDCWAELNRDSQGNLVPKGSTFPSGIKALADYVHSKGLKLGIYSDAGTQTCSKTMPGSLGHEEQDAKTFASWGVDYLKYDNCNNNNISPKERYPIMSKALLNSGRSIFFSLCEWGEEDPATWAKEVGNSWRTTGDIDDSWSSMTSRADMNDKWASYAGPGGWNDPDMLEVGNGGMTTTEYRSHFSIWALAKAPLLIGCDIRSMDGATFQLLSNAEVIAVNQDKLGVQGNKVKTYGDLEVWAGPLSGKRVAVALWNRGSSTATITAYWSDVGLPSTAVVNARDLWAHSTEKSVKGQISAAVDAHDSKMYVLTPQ
row,SMILES,outcome
1,NCCc1c[nH]c2ccccc12,inactive
2,CCCCc1ccc(C(=O)O)nc1,inactive
3,CCN1CCc2nc(N)oc2CC1,inactive
4,O=C(O)CC[N+](=O)[O-],inactive
5,COc1ccc2c(c[n+](C)c3c4cc5c(cc4ccc23)OCO5)c1OC,inactive
6,CCc1c(C)[nH]c2c1C(=O)C(CN1CCOCC1)CC2 (configuration not stated),inactive
7,CC(C)(Sc1ccc(CCN(CCCCC2CCCCC2)C(=O)NC2CCCCC2)cc1)C(=O)O,inactive
8,CC(=O)Oc1ccccc1C(=O)O,inactive
9,CCOC(=O)C1=C[C@@]2(CC)CCCN3CCc4c(n1c1ccccc41)[C@H]32,inactive
10,CC(C)Oc1cccnc1N(C)C1CCN(Cc2ccccc2)CC1,inactive
11,C[N+](C)(C)CC(=O)O,inactive
12,CC(C)c1ccc2c(c1)c(SC(C)(C)C)c(CC(C)(C)C(=O)O)n2Cc1ccc(Cl)cc1,inactive
13,CS(=O)(=O)Nc1ccc([N+](=O)[O-])cc1Oc1ccccc1,inactive
14,CC[C@@]1(O)C(=O)OCc2c1cc1n(c2=O)Cc2cc3ccccc3nc2-1,inactive
15,CNCCc1ccc(O)c(O)c1,inactive
16,C#CCOC(=O)C1=CCCN(C)C1,inactive
17,Cn1cnc(CCN)c1,inactive
18,C[C@]12C[C@H](O)[C@H]3[C@@H](CCC4=CC(=O)CC[C@@]43C)[C@@H]1CC[C@@H]2C(=O)CO,inactive
19,C[C@@H]1O[C@H](C[N+](C)(C)C)C[C@H]1O,inactive
20,Cc1c(C(=O)c2cccc3ccccc23)c2cccc3c2n1[C@H](CN1CCOCC1)CO3,inactive
21,NCCS,inactive
22,NCc1cc(=O)[nH]o1,inactive
